A number with no mark means an inactive call. The call rests on the fitted dose curve; in most records, active means well fitted curve in the direction sought with a large enough effect; inactive means no such curve, though single readings can be large or run the other way.

Chain of Alpha-galactosidase A (Homo sapiens) (P06280 whole entry, looked up): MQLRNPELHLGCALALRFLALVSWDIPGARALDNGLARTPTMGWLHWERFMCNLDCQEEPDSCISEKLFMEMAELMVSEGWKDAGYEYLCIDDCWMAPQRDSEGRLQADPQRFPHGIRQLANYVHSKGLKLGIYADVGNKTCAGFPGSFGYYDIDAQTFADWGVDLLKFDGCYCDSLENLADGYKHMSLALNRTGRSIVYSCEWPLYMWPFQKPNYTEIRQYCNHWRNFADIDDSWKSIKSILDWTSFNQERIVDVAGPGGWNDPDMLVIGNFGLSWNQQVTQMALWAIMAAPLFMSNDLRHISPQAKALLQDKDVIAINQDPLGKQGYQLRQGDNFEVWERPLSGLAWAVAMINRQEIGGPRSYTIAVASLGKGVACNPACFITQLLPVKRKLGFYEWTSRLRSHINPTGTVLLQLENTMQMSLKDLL

This assay deals with Alpha-galactosidase A (Homo sapiens) (UniProt P06280). The experiment in a line: qHTS Assay for Inhibitors and Activators of N370S glucocerebrosidase as a Potential Chaperone Treatment of Gaucher Disease: Alpha-Galactosidase Counterscreen for Probe SAR. The settings on record: purified human alpha-galactosidase, 4-MU-alpha-Gal fluorescence. The source says:
NIH Chemical Genomics Center [NCGC] NIH Molecular Libraries Probe Production Centers Network [MLPCN] MLPCN Grant: MH086442-01 Assay Submitter (PI): Wei Zheng Glucocerebrosidase (GC) catalyzes the hydrolysis of beta-glucocerebroside to glucose and ceramide in lysosomes. Mutations in the glucocerebrosidase gene result in Gaucher disease, an autosomal recessive lysosomal storage disorder. Many of the mutations encountered in patients with Gaucher disease are missense alterations that may cause misfolding, decreased stability and/or mistrafficking of this lysosomal protein. […] These inhibitors include iminosugar analogs and three non-iminosugar inhibitors identified from a previous HTS of 62,000 compounds with the wild type recombinant enzyme. However, the enhancement of enzyme activity by the chaperone action of an enzyme inhibitor must be balanced against the direct inhibition of the enzyme. An enzyme activator could also function as a chaperone by binding to the enzyme and helping to correct its misfolding and mistrafficking. While activators for GC have not yet been identified, they may have better therapeutic potential than inhibitors. Therefore the discovery and development of chemical activators may provide a new strategy for the chaperone therapy. To characterize compound selectivity, selected hits from the primary screen were screened against purified alpha-galactosidase, a related sugar hydrolase. Alpha-galactosidase is a homodimeric glycoprotein that hydrolyzes the terminal alpha-galactosyl moieties from glycolipids and glycoproteins.
NCGC Assay Protocol Summary: This is a fluorogenic enzyme assay with 4-Methylumbelliferyl alpha-D-galactopyranoside as the substrate and human […] as the enzyme preparation. Upon the hydrolysis of this fluorogenic substrate, the resulting product, […]. 4-Methyllumbelliferone, can be excited at 365 nm and emits at 440 nm. This fluorescence which can be detected by a standard fluorescence plate reader. Data were normalized to the controls for basal activity (without enzyme) and 100% activity (with enzyme). In the AC50 values were determined from concentration-response data modeled with the standard Hill equation. Assay buffer: 50 mM citric acid (titrated with potassium phosphate to pH 4.5), 0.005% Tween-20, pH 4.5. (pH 4.5 is an optimal condition for this enzyme assay) 1536-well assay protocol for the human alpha-galactosidase: (1) Add 2 ul/well of enzyme (12 nM final) (2) Add 23 nL compounds in DMSO solution. The final titration was 0.7 nM to 77 uM. (3) Add 1 ul of substrate ([…]) (4) Incubate at room temperature for 20 min. (5) Add 2 ul stop solution (1M NaOH and 1M Glycine mixture, pH 10) (6) Detect the assay plate in a ViewLux plate reader (PerkinElmer) with Ex=365 nm and Em=440nm.
For orientation: Quantitative high-throughput screening tests each substance at several concentrations.
With `C=C1C=C(C(F)F)n2ncc(C(=O)Nc3ccc(C(C)CC)cc3)c2N1` (stereo unspecified), the max response was -7.63%. In the case of `O=C(Nc1ccc2c(c1)CCC2)c1cnn2c1NC(=C1CC1)C=C2C(F)F` it was -2.77%; in that of `C#Cc1ccc(NC(=O)c2cnn3c(C)cc(C)nc23)cc1`, -7.39%; in that of `O=C(Nc1ccccc1Sc1ccccc1)c1cnn2c1NC(=C1CC1)C=C2C(F)F`, -8.53%. The result for `O=C(NC1CCCCC1)c1cnn2c1NC(=C1CC1)C=C2C(F)F` reads -4.62%; that for `O=C(Nc1ccccc1Sc1ccccc1)c1cnn2c1NC(=C1CC1)C=C2C(F)(F)F`, -8.17%.

Source of the values: PubChem BioAssay AID488846 (National Center for Advancing Translational Sciences (NCATS), 2010).
